The record followed here is PubChem BioAssay (EPA / NIEHS).

The source made the active and inactive calls. The calls were made as follows: active = hit-call score of the fitted dose curve at least 0.9, where 1 is the maximum; inactive = score below 0.9.

Read-out in experiment [1]: TIMP metallopeptidase inhibitor 2 (TIMP2), TIMP2 (gene 7077)
Kind of experiment: BSK_KF3CT_TIMP2: BioMAP Diversity Plus: KF3CT Assay for TIMP metallopeptidase inhibitor 2 (TIMP2) Biomarker Activity (AID 2283071). The settings on record: primary human keratinocytes with fibroblasts; actives raise or lower the signal. The essentials:
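Human primary keratinocyte/foreskin fibroblast co-culture dosed with chemical and sampled at 24 h. TIMP-2 levels quantified by ELISA; bidirectional fitting against DMSO negative control as baseline.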

Read-out in experiment [2]: Transforming growth factor beta 1 (TGFb1), TGFB1 (gene 7040)
Nature of the experiment: BSK_KF3CT_TGFb1: BioMAP Diversity Plus: KF3CT Assay for Transforming growth factor beta 1 (TGFb1) Biomarker Activity (AID 2283072). The settings on record: primary human keratinocytes with fibroblasts; actives raise or lower the signal. The procedure, abridged:
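Human keratinocyte plus foreskin fibroblast primary co-culture, dosed with chemical for 24 h. TGF-b1 quantified by ELISA. Activity fitted bidirectionally against DMSO negative control as baseline.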

Read-out in experiment [3]: C-C motif chemokine 2 (Homo sapiens) (UniProt P13500)
Kind of experiment: BSK_KF3CT_MCP1: BioMAP Diversity Plus: KF3CT Assay for Monocyte Chemoattractant Protein 1 (MCP1/CCL2) Biomarker Activity (AID 2283073). Particulars: primary human keratinocytes with fibroblasts; actives raise or lower the signal. The essentials:
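Keratinocytes and foreskin fibroblasts were co-cultured, dosed with chemical, and sampled 24 h later. MCP-1 was quantified by ELISA, and the endpoint was analyzed with bidirectional fitting using DMSO as negative control.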

Read-out in experiment [4]: Matrix Metallopeptidase 9 (MMP9), MMP9 (gene 4318)
Kind of experiment: BSK_KF3CT_MMP9: BioMAP Diversity Plus: KF3CT Assay for Matrix Metallopeptidase 9 (MMP9) Biomarker Activity (AID 2283074).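 As to AC50: MMP9 protein level quantified by ELISA in the co-culture.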 The settings on record: primary human keratinocytes with fibroblasts; actives raise or lower the signal. The essentials: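 Human keratinocyte/foreskin fibroblast co-culture; compound added; 24 h; MMP-9 by ELISA; bidirectional fit vs DMSO baseline.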

Read-out in experiment [5]: urokinase plasminogen activator (uPA), PLAU (gene 5328)
Kind of experiment: BSK_KF3CT_uPA: BioMAP Diversity Plus: KF3CT Assay for urokinase plasminogen activator (uPA) Biomarker Activity (AID 2283075). Particulars: primary human keratinocytes with fibroblasts; actives raise or lower the signal. The procedure, abridged:
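ELISA readout of uPA, analyzed for signal gain or loss relative to DMSO, from a human primary keratinocyte–foreskin fibroblast co-culture measured 24 h after chemical treatment.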

Read-out in experiment [6]: E-selectin (Homo sapiens) (UniProt P16581)
Kind of experiment: BSK_LPS_Eselectin: BioMAP Diversity Plus: LPS Assay for Eselectin Biomarker Activity (AID 2283077). Particulars: primary human HUVEC with PBMC; actives raise or lower the signal. The procedure, abridged:
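Signal of E-selectin, detected by ELISA, served as the endpoint; cells were umbilical vein endothelium with PBMC, read 24 h after treatment. DMSO defined baseline, and both increases and decreases were fitted.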

Read-out in experiment [7]: Interleukin-8 (IL8), CXCL8 (gene 3576)
Kind of experiment: BSK_LPS_IL8: BioMAP Diversity Plus: LPS Assay for Interleukin-8 (IL8) Biomarker Activity (AID 2283078). The settings on record: primary human HUVEC with PBMC; actives raise or lower the signal. The procedure, abridged:
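Endothelial cells and PBMC from human donors are co-cultured, treated with chemicals and LPS, then assayed for IL-8 by ELISA after 24 h. Parallel SRB staining (0.1% SRB after 10% TCA fixation, 560 nm) flags cytotoxicity.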

Experiment [8] is described as follows: BSK_LPS_SRB: Viability Assessment in the BioMAP Diversity Plus: LPS Assay (AID 2283079).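 Also: total protein by sulforhodamine B absorbance as a cytotoxicity measure; measured one day after compound addition; fitted in both directions against DMSO so loss or gain of signal counts.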 The settings on record: primary human HUVEC with PBMC. The essentials: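 Overt cytotoxicity was gauged by sulforhodamine B total-protein staining in a primary human vascular endothelial and mononuclear cell co-culture 24 h post-dosing. Activity was fitted in both directions relative to DMSO.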

Read-out in experiment [9]: Interleukin-1 alpha (IL1a), IL1A (gene 3552)
Kind of experiment: BSK_LPS_IL1a: BioMAP Diversity Plus: LPS Assay for Interleukin-1 alpha (IL1a) Biomarker Activity (AID 2283080). Particulars: primary human HUVEC with PBMC; actives raise or lower the signal. The procedure, abridged:
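Measured: IL-1 alpha via ELISA at 24 h in LPS-activated human umbilical vein endothelium–PBMC co-culture. Baseline: DMSO, bidirectional fitting.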

Read-out in experiment [10]: Monocyte Chemoattractant Protein-1 (MCP1), CCL2 (gene 6347)
Nature of the experiment: BSK_LPS_MCP1: BioMAP Diversity Plus: LPS Assay for Monocyte Chemoattractant Protein-1 (MCP1) Biomarker Activity (AID 2283081).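 As to AC50: secreted MCP-1 protein quantified by ELISA in culture supernatant.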 The settings on record: primary human HUVEC with PBMC; actives raise or lower the signal. The essentials: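 LPS-stimulated HUVEC/PBMC co-culture; chemical, 24 h; MCP-1 by ELISA; bidirectional fit vs DMSO; cytotoxicity via SRB (0.1% stain, 10% TCA fix, 560 nm) in parallel wells.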

Experiment [11] can be described thus: BSK_LPS_PGE2: BioMAP Diversity Plus: LPS Assay for Prostaglandin E2 (PGE2) Biomarker Activity (AID 2283082).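 As to AC50: secreted prostaglandin E2 measured by ELISA in LPS-stimulated co-culture.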 The settings on record: primary human HUVEC with PBMC; actives raise or lower the signal. The procedure, abridged:
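HUVEC plus PBMC co-culture stimulated with LPS; secreted PGE2 quantified by ELISA 24 h after chemical dosing. Activity fitted bidirectionally against DMSO as negative control and baseline; parallel SRB total-protein staining served as cytotoxicity check.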

Read-out in experiment [12]: Macrophage colony-stimulating factor (MCSF), CSF1 (gene 1435)
Kind of experiment: BSK_LPS_MCSF: BioMAP Diversity Plus: LPS Assay for Macrophage colony-stimulating factor (MCSF) Biomarker Activity (AID 2283083). The settings on record: primary human HUVEC with PBMC; actives raise or lower the signal. The procedure, abridged:
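Compound is added to a human vascular primary co-culture of umbilical vein endothelium and blood mononuclear cells. After 24 h, M-CSF is quantified by ELISA. Signal changes are fitted in both directions against DMSO.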

Read-out in experiment [13]: Tissue Factor, F3 (gene 2152)
Kind of experiment: BSK_LPS_TissueFactor: BioMAP Diversity Plus: LPS Assay for Tissue Factor Biomarker Activity (AID 2283084). The settings on record: primary human HUVEC with PBMC; actives raise or lower the signal. The procedure, abridged: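 In this co-culture system of umbilical vein endothelium with PBMC, stimulated with LPS, cell-surface CD142 is detected by ELISA at 24 h. Endpoint values derive from bidirectional fitting, DMSO serving as baseline.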

Read-out in experiment [14]: Tumor necrosis factor (Homo sapiens) (UniProt P01375)
Kind of experiment: BSK_LPS_TNFa: BioMAP Diversity Plus: LPS Assay for Tumour Necrosis Factor alpha (TNFa) Biomarker Activity (AID 2283085). Particulars: primary human HUVEC with PBMC; actives raise or lower the signal. The procedure, abridged:
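Human umbilical vein endothelial cells co-cultured with PBMC were exposed to test chemical and TNFa measured by ELISA 24 h after dosing. Bidirectional curve fitting was done relative to DMSO as negative control and baseline.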

Read-out in experiment [15]: Vascular cell adhesion molecule 1 (VCAM1), VCAM1 (gene 7412)
Nature of the experiment: BSK_LPS_VCAM1: BioMAP Diversity Plus: LPS Assay for Vascular cell adhesion molecule 1 (VCAM1) Biomarker Activity (AID 2283086). The settings on record: primary human HUVEC with PBMC; actives raise or lower the signal. The procedure, abridged:
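Human umbilical vein endothelial cells co-cultured with peripheral blood mononuclear cells under LPS stimulation were exposed to test chemical for 24 h. VCAM-1 levels were then measured by ELISA, with bidirectional curve fitting relative to DMSO as negative control and baseline.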

Read-out in the next experiment: CD38, CD38 (gene 952)
Kind of experiment: BSK_SAg_CD38: BioMAP Diversity Plus: SAg Assay for CD38 Biomarker Activity (AID 2283087). Particulars: primary human HUVEC with PBMC; actives raise or lower the signal. The essentials:
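Fluorescence ELISA of cell-surface CD38 served as the read-out, with either increase or decrease fitted against DMSO controls. Cells were a human umbilical vein endothelium plus PBMC co-culture under SEB/TSST-1 stimulation, measured 24 h after dosing.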

Read-out in experiment [16]: CD40, CD40 (gene 958)
Kind of experiment: BSK_SAg_CD40: BioMAP Diversity Plus: SAg Assay for CD40 Biomarker Activity (AID 2283088). Particulars: primary human HUVEC with PBMC; actives raise or lower the signal. The essentials: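 Fluorescence ELISA read-out of CD40 from umbilical vein endothelium plus peripheral blood mononuclear cells, sampled 24 h after dosing. Values come from bidirectional curve fitting with DMSO as baseline.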

Read-out in another experiment: CD69, CD69 (gene 969)
Kind of experiment: BSK_SAg_CD69: BioMAP Diversity Plus: SAg Assay for CD69 Biomarker Activity (AID 2283089).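 As to AC50: cell surface CD69 protein quantified by ELISA with fluorescence detection.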 Particulars: primary human HUVEC with PBMC; actives raise or lower the signal. The procedure, abridged:
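Endothelial/PBMC co-culture; chemical added; 24 h incubation; CD69 ELISA with fluorescence detection; bidirectional fit vs DMSO.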

Read-out in experiment [17]: Monocyte Chemoattractant Protein-1 (MCP1), CCL2 (gene 6347)
Kind of experiment: BSK_SAg_MCP1: BioMAP Diversity Plus: SAg Assay for Monocyte Chemoattractant Protein-1 (MCP1) Biomarker Activity (AID 2283090). The settings on record: primary human HUVEC with PBMC; actives raise or lower the signal. The procedure, abridged: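 MCP-1 levels in the endothelial–PBMC SAg co-culture were quantified by ELISA at 24 h post-dosing; both increases and decreases versus DMSO scored. Cytotoxicity monitored by SRB total protein in parallel cultures.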

Read-out in experiment [18]: CD40, CD40 (gene 958)
Kind of experiment: BSK_LPS_CD40: BioMAP Diversity Plus: LPS Assay for CD40 Biomarker Activity (AID 2283076). Particulars: primary human HUVEC with PBMC; actives raise or lower the signal. The procedure, abridged: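 CD40 signal, measured by ELISA, is fitted in both directions relative to DMSO vehicle. The system is an LPS-driven human vascular primary co-culture of endothelial cells and PBMC, sampled 24 h after compound addition.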

Chain of Tumor necrosis factor (Homo sapiens) (P01375 whole entry, looked up): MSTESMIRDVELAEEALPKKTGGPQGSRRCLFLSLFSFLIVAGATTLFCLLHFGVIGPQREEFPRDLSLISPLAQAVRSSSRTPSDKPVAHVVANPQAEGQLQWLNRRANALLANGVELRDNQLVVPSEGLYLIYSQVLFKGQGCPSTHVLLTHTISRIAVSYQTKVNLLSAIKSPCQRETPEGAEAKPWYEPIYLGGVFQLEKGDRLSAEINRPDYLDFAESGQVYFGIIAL
Chain of E-selectin (Homo sapiens) (P16581 whole entry, looked up): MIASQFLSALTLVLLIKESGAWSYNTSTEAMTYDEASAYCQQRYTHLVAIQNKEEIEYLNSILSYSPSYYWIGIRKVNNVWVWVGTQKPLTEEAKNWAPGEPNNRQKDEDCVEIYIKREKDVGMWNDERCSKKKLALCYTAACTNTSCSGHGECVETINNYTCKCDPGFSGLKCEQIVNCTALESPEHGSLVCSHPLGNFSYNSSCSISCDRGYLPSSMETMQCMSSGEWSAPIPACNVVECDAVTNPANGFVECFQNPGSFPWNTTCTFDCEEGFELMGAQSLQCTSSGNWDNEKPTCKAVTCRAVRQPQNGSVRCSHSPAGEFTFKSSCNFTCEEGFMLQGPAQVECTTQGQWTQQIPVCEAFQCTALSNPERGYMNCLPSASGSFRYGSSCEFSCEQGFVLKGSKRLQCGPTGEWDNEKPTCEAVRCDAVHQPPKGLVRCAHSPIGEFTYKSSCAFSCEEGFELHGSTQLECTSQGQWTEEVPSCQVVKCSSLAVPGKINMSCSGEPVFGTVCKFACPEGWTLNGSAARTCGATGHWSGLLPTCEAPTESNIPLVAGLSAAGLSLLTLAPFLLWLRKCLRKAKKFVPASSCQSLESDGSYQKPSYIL

As for `CC(=O)OC(C)(C)C1CC=C(C)CC1` (centres undefined), the results for the AC50 in experiment [1] and in [5] were 33.8 µM (active) and 32.4 µM (active), respectively. For the same molecule, the outcome in experiment [2], in experiment [3], in [4], in experiment [6], in experiment [7] and in experiment [8] was inactive. For the same molecule, the outcome in experiment [9], in experiment [10], in experiment [11], in [12], in experiment [13] and in experiment [14] was inactive. In addition, the outcome was “inactive” in [15]; “inactive” in the experiment with CD38, CD38 (gene 952); “inactive” in the experiment with CD40, CD40 (gene 958) [16]; “inactive” with CD69, CD69 (gene 969); “inactive” in experiment [17].

Regarding `c1ccc2c(c1)-c1ccc3ccc4cccc5cc-2c1c3c45`, the AC50 is 0.825 µM (active) in experiment [1]; 0.238 µM (active) in [3]; 2.71 µM (active) in [10]; 1.38 µM (active) in experiment [12]; 0.0082 µM (active) in experiment [13]; 6.08 µM (active) with CD38, CD38 (gene 952). In addition, the AC50 with CD40, CD40 (gene 958) [16] is 1.98 µM (active); with CD69, CD69 (gene 969), 1.98 µM (active). Moreover, the result in [2], in experiment [4], in [5], in experiment [6], in [7] and in [8] was inactive. For the same molecule, the outcome in experiment [11], in experiment [14], in experiment [15] and in experiment [17] was inactive.

Take `CCCCCCCCCCCCS`: the AC50 in experiment [1] was 20 µM (active); in experiment [2] it was 29.3 µM (active); in [4], 14.2 µM (active); in [5], 20 µM (active); with CD40, CD40 (gene 958) [18], 20 µM (active); in experiment [6] it was 20 µM (active). Besides, the AC50 is 20 µM (active) in experiment [8]; 33.3 µM (active) in [10]; 3.97 µM (active) in experiment [11]; 31.4 µM (active) in experiment [12]; 20 µM (active) in experiment [15]; 28.6 µM (active) with CD38, CD38 (gene 952). The AC50 with CD40, CD40 (gene 958) [16] is 20 µM (active); with CD69, CD69 (gene 969) it was 20 µM (active). Further, the result in experiment [3], in [7], in experiment [13], in experiment [14] and in experiment [17] was inactive.

As for `COc1ccccc1NC(=O)CC(C)=O`, the outcome in [1] is “inactive”; in experiment [2] it was “inactive”; in experiment [3], “inactive”; in experiment [4], “inactive”; in experiment [5], “inactive”; in the experiment with CD40, CD40 (gene 958) [18], “inactive”. The result in experiment [6], in experiment [7], in experiment [8], in [10], in experiment [11] and in experiment [12] was inactive. The outcome in experiment [13] was “inactive”; in [14] it was “inactive”; in experiment [15], “inactive”; with CD38, CD38 (gene 952) it was “inactive”; with CD40, CD40 (gene 958) [16], “inactive”; with CD69, CD69 (gene 969), “inactive”. Moreover, the result in [17] was inactive.

Regarding `COC(=O)c1ccc(C(=O)OC)cc1`, the outcome is “inactive” in [1]; “inactive” in [2]; “inactive” in [3]; “inactive” in experiment [4]; “inactive” in experiment [5]; “inactive” in the experiment with CD40, CD40 (gene 958) [18]. Moreover, the result in [6], in experiment [7], in experiment [8], in experiment [10], in experiment [11] and in experiment [12] was inactive. Moreover, the outcome in experiment [13] was “inactive”; in [14], “inactive”; in [15], “inactive”; with CD38, CD38 (gene 952), “inactive”; with CD40, CD40 (gene 958) [16] it was “inactive”; with CD69, CD69 (gene 969) it was “inactive”. In [17], the outcome was inactive.
